The term AC50 denotes the midpoint of the concentration-response curve, whichever way the signal moves.

Experimental findings from PubChem BioAssay (EPA / NIEHS) are described below.

The structures appear in SMILES notation. Where “and” joins values, the source holds several entries; their conditions need not be identical. Equal entries are not always repeated. Inconclusive results are not listed. Calls of active or inactive are those of the source. The calls were made as follows: active = hit-call score of the fitted dose curve at least 0.9, where 1 is the maximum; inconclusive = response in the unintended direction; inactive = score below 0.9.

The target in test [1] is rat Constitutive Nitric Oxide Synthase (CNOS), Nos1 (gene 24598) (UniProt P29476). In words: NVS_ENZ_rCNOS: NovaScreen (NVS) Enzymatic Assay for rat Constitutive Nitric Oxide Synthase (CNOS) (AID 2283236). A digest of the protocol:
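Single 25 uM duplicate screen, then concentration series to 50 uM for chemicals meeting threshold. Rat brain membrane-derived CNOS activity detected radiometrically by filtration and scintillation counting, 1 h after compound addition; DMSO as baseline.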

The target of test [2] is sheep Cyclooxygenase-1 (Cox1), PTGS1 (gene 443551) (UniProt P05979). Description: NVS_ENZ_oCOX1: NovaScreen (NVS) Enzymatic Assay for sheep Cyclooxygenase-1 (Cox1) (AID 2283239).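 Also: actives reduce cyclooxygenase activity so potencies are for inhibitors.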 Put shortly:
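Absorbance read-out of cyclooxygenase activity in a cell-free preparation from sheep seminal vesicles, taken 0.66 hour after dosing. Initial testing was in duplicate at 25 uM, and confirmatory testing was run in concentration series.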

For test [3], the target named is rat Catechol-O-Methyl Transferase (COMT), Comt (gene 24267) (UniProt P22734). Description: NVS_ENZ_rCOMT: NovaScreen (NVS) Enzymatic Assay for rat Catechol-O-Methyl Transferase (COMT) (AID 2283235). Put shortly:
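Rat dorsal striatum extract served as COMT source; product quantified by HPLC/spectrophotometry, read at 0 h after dosing. Primary single-concentration screen at 25 uM, followed by concentration series to a 50 uM maximum.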

Test [4] has as its target rat Adenylate Cyclase, Forskolin Stimulated, Adcy5 (gene 64532) (UniProt Q04400). In words: NVS_ENZ_rACFSKBinding: NovaScreen (NVS) Enzymatic Assay for rat Adenylate Cyclase, Forskolin Stimulated (AID 2283232). A digest of the protocol:
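Chemicals were first tested at 25 uM in duplicate, then hits run as concentration series with top concentration 50 uM. Enzyme source was rat forebrain membranes; radiometric filter read-out after 1 h, referenced to DMSO.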

Test [5] has as its target rat Acetylcholinesterase (AChE), Ache (gene 83817) (UniProt P37136). Description: NVS_ENZ_rAChE: NovaScreen (NVS) Enzymatic Assay for rat Acetylcholinesterase (AChE) (AID 2283233). Put shortly: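 Compounds first screened at 25 uM in duplicate, then those passing threshold tested in concentration series up to 50 uM, against AChE from rat brain membranes. Enzyme activity read by absorbance at 0.33 h; inhibition scored versus DMSO.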

Test [6] has as its target rat Monoamine Oxidase, MAO-B, Central (MAOBC), Maob (gene 25750) (UniProt P19643). In words: NVS_ENZ_rMAOBC: NovaScreen (NVS) Enzymatic Assay for rat Monoamine Oxidase, MAO-B, Central (MAOBC) (AID 2283238). As for the experimental part: NVS_ENZ_rMAOBC is a biochemical, single-readout assay that uses extracted gene-proteins from Rat brain in a tissue-based cell-free assay. Measurements were taken 1.17 hours after chemical dosing in a 96-well plate.NVS_ENZ_rMAOBC is one of one assay component(s) measured or calculated from the NVS_ENZ_rMAOBC assay. It is designed to make measurements of enzyme activity, a form of enzyme reporter, as detected with scintillation counting signals by Lysate-based radiodetection technology.Data from the assay component NVS_ENZ_rMAOBC was analyzed into 1 assay endpoint. This assay endpoint, NVS_ENZ_rMAOBC, was analyzed in the positive analysis fitting direction relative to DMSO as the negative control and baseline of activity. Using a type of enzyme reporter, loss-of-signal activity can be used to understand changes in the enzymatic activity as they relate to the gene Maob. Furthermore, this assay endpoint can be referred to as a primary readout, because this assay has produced multiple assay endpoints where this one serves a enzymatic activity function. To generalize the intended target to other relatable targets, this assay endpoint is annotated to the oxidoreductase intended target family, where the subfamily is monoamine oxidase.
Binding assays used specific radioligands (tritiated, iodinated) with non-radioactive competitive displacement ligands in agonist or antagonist protocols (as indicated) and various reference compounds and inhibitors to titrate specific binding to receptors and transporters. Most enzyme assays (CYPs, kinases, phosphatases, proteases, HDACs) used recombinant protein and specific substrates (fluorescence mostly, some colorimetric and radioactive) and inhibitors, followed by a biochemical separation of substrate and product. All assays for the biochemical HTS were initially run in duplicate at a single concentration (10 uM for CYP450 assays and 25 uM for all others). Assay-chemical combinations meeting a pre-defined threshold (e.g., 30% inhibition and other criteria defined below) were then run in singleton concentration-response format with maximum concentration of 20 uM for CYPs and 50 uM for all others. Each assay was run with positive and negative controls, and concurrent controls on every plate. The follow-up (secondary) screen tested active chemical-pairs in concentration series, as well as a few additional assays not tested in the primary screen, some selected negative inactives, and several cases re-run in the concentration series for confirmatory purposes.

Test [7] relates to bovine Angiotensin II Receptor Type 2 (AT2), gene 407157. Description: NVS_GPCR_bAT2: NovaScreen (NVS) G Protein-Coupled Receptor Assay for bovine Angiotensin II Receptor Type 2 (AT2) (AID 2283240). Put shortly:
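Radioligand displacement on bovine cerebellar membranes, 1 hour incubation, filter-based scintillation counting; loss of signal vs DMSO. Duplicate single-point screen at 25 uM, then concentration-response to 50 uM maximum.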

The test system of test [8] is rat Monoamine Oxidase, MAO-A, Peripheral (MAOAP), gene 29253. In words: NVS_ENZ_rMAOAP: NovaScreen (NVS) Enzymatic Assay for rat Monoamine Oxidase, MAO-A, Peripheral (MAOAP) (AID 2283237). Put shortly:
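Scintillation counting tracked MAO-A activity in a cell-free rat liver mitochondrial membrane prep, read 1.17 hours after compound addition. Single-point duplicate testing at 25 uM preceded concentration-response follow-up; activity was fitted relative to DMSO.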

Test [9] addresses rat Monoamine Oxidase, MAO-B, Peripheral (MAOBP), Maob (gene 25750) (UniProt P19643). Description: NVS_ENZ_rMAOBP: NovaScreen (NVS) Enzymatic Assay for rat Monoamine Oxidase, MAO-B, Peripheral (MAOBP) (AID 2283242).
In test [10] the target is bovine Dopamine Receptor (DR), Non-selective Binding, DRD1 (gene 281125) (UniProt Q95136). Description: NVS_GPCR_bDR_NonSelective: NovaScreen (NVS) G Protein-Coupled Receptor Assay for bovine Dopamine Receptor (DR), Non-selective Binding (AID 2283241). A digest of the protocol:
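Filter-based radioligand binding with bovine striatal membrane, incubated 1 h; DMSO as negative baseline. Initial duplicate single-point test at 25 uM preceded concentration series for actives.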

rat Monoamine Oxidase, MAO-B, Peripheral (MAOBP), Maob (gene 25750), sequence (P19643 whole entry, looked up): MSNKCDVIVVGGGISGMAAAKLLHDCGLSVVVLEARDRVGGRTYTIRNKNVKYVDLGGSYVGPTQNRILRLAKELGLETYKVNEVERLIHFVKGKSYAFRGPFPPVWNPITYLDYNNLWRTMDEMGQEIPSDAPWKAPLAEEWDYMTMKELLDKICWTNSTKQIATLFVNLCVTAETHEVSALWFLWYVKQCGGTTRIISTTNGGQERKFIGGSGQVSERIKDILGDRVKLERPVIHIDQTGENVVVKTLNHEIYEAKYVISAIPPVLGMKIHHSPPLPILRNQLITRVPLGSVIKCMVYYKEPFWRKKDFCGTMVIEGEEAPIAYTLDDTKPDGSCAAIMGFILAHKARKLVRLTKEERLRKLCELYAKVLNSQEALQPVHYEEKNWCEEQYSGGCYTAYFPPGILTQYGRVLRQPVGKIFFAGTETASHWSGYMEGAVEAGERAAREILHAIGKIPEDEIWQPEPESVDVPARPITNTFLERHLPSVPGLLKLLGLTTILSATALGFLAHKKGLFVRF
rat Monoamine Oxidase, MAO-B, Central (MAOBC), Maob (gene 25750), sequence (P19643 whole entry, looked up): as above
rat Adenylate Cyclase, Forskolin Stimulated, Adcy5 (gene 64532), sequence (Q04400 whole entry, looked up): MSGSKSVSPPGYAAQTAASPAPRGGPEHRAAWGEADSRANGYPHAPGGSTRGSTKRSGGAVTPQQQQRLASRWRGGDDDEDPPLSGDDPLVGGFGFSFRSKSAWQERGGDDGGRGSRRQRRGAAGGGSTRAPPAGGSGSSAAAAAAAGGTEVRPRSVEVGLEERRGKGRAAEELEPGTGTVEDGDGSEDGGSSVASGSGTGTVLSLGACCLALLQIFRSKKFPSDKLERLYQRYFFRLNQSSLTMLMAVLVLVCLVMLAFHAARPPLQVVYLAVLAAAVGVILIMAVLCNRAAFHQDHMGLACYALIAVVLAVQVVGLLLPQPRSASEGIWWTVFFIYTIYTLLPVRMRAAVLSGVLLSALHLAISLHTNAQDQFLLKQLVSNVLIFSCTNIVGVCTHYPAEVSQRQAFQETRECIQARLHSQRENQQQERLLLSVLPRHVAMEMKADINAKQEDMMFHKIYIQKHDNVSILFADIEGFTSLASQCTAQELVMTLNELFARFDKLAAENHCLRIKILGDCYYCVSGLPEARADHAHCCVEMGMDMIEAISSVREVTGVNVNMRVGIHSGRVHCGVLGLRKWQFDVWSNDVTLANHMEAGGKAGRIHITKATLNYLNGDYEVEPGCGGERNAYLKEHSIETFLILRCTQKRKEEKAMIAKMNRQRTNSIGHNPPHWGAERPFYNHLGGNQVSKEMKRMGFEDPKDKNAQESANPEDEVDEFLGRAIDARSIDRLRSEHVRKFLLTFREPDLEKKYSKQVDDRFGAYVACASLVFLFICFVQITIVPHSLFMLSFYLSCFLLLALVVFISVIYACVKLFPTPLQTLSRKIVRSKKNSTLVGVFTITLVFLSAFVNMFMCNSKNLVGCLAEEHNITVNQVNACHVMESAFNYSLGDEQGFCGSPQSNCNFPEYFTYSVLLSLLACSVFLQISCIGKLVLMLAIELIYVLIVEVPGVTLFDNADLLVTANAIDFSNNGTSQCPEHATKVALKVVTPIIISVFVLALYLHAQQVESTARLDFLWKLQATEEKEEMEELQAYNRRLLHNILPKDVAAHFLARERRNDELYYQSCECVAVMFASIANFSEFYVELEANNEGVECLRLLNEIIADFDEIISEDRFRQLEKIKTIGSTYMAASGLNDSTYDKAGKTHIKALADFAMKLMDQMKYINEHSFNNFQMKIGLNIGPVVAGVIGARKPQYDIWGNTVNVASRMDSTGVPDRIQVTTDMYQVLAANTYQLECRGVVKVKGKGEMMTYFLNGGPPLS
rat Constitutive Nitric Oxide Synthase (CNOS), Nos1 (gene 24598), sequence (P29476 whole entry, looked up): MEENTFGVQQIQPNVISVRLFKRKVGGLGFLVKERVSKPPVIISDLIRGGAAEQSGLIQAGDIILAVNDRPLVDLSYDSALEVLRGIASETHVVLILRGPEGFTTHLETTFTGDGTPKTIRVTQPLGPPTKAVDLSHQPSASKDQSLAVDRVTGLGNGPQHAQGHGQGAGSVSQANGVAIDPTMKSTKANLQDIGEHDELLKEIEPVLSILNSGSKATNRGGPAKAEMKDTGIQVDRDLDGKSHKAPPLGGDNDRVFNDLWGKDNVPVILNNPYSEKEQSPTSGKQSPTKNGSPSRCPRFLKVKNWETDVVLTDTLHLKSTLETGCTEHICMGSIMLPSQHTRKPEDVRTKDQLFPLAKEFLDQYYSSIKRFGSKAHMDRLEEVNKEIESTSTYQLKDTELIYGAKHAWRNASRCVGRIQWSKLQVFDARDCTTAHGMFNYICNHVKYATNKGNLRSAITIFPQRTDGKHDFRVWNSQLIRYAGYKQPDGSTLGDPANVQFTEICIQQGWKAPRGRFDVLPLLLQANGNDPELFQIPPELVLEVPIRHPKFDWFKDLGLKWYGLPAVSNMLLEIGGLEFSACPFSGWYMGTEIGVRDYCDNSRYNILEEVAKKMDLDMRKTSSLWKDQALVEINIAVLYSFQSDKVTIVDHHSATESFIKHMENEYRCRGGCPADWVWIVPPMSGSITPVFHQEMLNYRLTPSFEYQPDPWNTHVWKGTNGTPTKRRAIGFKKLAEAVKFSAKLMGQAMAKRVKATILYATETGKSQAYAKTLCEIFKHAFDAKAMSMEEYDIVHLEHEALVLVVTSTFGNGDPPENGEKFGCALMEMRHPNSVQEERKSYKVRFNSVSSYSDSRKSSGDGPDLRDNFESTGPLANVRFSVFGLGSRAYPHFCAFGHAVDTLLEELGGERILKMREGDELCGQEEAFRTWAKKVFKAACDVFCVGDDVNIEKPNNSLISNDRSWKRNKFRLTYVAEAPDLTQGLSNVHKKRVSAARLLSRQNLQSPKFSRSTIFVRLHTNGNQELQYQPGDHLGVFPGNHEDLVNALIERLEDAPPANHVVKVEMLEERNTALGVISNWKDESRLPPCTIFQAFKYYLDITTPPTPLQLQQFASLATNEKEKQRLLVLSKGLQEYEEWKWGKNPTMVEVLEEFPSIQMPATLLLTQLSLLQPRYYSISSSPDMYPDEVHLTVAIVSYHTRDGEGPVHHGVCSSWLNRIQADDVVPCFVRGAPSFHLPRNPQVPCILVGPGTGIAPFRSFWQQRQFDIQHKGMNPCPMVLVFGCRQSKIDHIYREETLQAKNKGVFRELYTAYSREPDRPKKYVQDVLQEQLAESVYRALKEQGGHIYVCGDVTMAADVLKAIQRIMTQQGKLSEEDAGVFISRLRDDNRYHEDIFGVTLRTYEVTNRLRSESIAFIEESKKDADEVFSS
rat Acetylcholinesterase (AChE), Ache (gene 83817), sequence (P37136 whole entry, looked up): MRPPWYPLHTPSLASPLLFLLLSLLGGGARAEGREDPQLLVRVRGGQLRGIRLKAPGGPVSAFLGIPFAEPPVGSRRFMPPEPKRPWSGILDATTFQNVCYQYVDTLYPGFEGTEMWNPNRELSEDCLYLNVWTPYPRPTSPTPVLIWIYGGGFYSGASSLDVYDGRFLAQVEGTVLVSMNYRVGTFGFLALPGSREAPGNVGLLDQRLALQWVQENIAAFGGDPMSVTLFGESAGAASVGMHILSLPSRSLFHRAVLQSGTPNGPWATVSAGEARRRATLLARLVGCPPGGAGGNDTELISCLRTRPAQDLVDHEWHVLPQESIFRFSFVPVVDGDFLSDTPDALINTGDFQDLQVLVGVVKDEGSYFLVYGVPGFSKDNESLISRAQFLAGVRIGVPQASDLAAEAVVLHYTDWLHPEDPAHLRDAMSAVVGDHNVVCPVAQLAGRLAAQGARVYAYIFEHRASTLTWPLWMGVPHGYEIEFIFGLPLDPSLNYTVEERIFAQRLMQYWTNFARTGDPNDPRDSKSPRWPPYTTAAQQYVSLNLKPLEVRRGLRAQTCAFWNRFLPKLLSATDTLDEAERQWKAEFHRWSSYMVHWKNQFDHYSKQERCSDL
sheep Cyclooxygenase-1 (Cox1), PTGS1 (gene 443551), sequence (P05979 whole entry, looked up): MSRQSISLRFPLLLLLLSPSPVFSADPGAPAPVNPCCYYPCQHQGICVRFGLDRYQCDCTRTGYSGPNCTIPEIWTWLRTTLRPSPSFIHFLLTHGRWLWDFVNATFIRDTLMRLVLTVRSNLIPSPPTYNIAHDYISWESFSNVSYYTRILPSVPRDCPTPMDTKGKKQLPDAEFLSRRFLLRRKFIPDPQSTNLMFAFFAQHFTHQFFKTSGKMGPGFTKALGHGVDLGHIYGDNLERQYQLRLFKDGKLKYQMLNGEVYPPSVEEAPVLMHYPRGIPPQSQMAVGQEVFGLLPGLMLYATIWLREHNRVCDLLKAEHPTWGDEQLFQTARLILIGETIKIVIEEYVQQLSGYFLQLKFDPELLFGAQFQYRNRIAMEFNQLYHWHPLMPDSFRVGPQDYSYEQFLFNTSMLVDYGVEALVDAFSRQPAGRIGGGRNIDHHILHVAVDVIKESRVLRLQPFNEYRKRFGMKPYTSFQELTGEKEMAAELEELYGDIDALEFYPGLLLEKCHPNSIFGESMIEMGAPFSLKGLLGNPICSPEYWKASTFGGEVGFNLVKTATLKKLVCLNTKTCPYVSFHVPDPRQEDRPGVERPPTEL
bovine Dopamine Receptor (DR), Non-selective Binding, DRD1 (gene 281125), sequence (Q95136 whole entry, looked up): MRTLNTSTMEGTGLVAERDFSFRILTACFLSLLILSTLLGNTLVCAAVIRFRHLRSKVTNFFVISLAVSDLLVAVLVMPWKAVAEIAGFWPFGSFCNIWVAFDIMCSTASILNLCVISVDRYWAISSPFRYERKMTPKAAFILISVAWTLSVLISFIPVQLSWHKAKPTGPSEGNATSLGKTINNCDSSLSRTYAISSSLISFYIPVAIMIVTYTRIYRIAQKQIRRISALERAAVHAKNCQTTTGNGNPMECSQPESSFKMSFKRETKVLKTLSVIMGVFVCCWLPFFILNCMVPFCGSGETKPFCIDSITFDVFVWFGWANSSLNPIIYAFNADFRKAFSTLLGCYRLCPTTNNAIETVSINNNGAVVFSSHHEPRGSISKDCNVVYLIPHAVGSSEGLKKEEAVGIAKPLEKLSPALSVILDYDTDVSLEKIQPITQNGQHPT

As for `CCCCSP(=O)(SCCCC)SCCCC`, in [1], the AC50 is 6.6 µM (active).
On to `CCCSP(=O)(OCC)SCCC`, for which, in test [2], the outcome was inactive.
Take `CN(C)[C@@H]1C(=O)C(C(N)=O)=C(O)[C@@]2(O)C(=O)C3=C(O)c4c(O)cccc4[C@@](C)(O)[C@H]3[C@H](O)[C@@H]12`: the AC50 in test [3] is 3.33 µM (active) and 1.72 µM (active); in test [1], 5.33 µM (active).
With `COP(=O)(OC)OC(Br)C(Cl)(Cl)Br` (stereo not given), the AC50 in test [4] was 14.6 µM (active); in test [5] it was 1.01 µM (active). Besides, in test [6], the result was inactive.
For `CON=C(C(=O)OC)c1ccccc1CON=C(C)c1cccc(C(F)(F)F)c1`, the call in [7] was inactive.
Consider `COP(=O)(NC(C)=O)SC` (stereo not given), for which the compound was classed as inactive in [1].
In the case of `CCCSP(=O)(OCC)Oc1ccc(Br)cc1Cl` (stereo not given), in test [5], the AC50 is 2.32 µM (active).
For the compound `CCOP(=S)(OCC)OC(Cl)C(Cl)(Cl)Cl` (stereo not given), in test [4], the result was inactive. The AC50 in test [5] is 4.06 µM (active).
`COP(=O)(OC)SCn1c(=O)oc2cc(Cl)cnc21`: in test [5], the AC50 is 2.11 µM (active).
Turning to `CCC(=O)Nc1ccc(Cl)c(Cl)c1`, the AC50 in test [8] is 6.9 µM (active); in test [6], 13 µM (active); in test [9], 25 µM (active).
Regarding `CSC1=N[C@@](C)(c2ccccc2)C(=O)N1Nc1ccccc1`, in [6], the outcome was inactive.
Take `C[Si](Cn1cncn1)(c1ccc(F)cc1)c1ccc(F)cc1`: the AC50 in test [8] was 25 µM (active).
With `CCOC(=O)CC(SP(=O)(OC)OC)C(=O)OCC` (stereo not given), the AC50 in test [5] is 0.917 µM (active).
As to `S=C1NCCN1`, the compound was called inactive in test [4] and in test [9]. In addition, the AC50 in test [5] was 14.3 µM (active).
Turning to `CC(=NC#N)N(C)Cc1ccc(Cl)nc1`, the compound was classed as inactive in test [5].
`Nc1c(Cl)cc([N+](=O)[O-])cc1Cl`: the outcome in test [1] was inactive. Moreover, the AC50 was 18 µM (active) in test [8], 15.3 µM (active) in test [6] and 39.8 µM (active) in test [9].
Consider `CC(C1CC1)C(O)(Cn1cncn1)c1ccc(Cl)cc1` (stereo not given), for which the call in test [9] was inactive.
As to `Cc1nn(-c2cc(NS(C)(=O)=O)c(Cl)cc2Cl)c(=O)n1C(F)F`, in test [9], the compound was called inactive.
Turning to `CC(C)=CC1C(C(=O)OCN2C(=O)C3=C(CCCC3)C2=O)C1(C)C` (stereo not given), in test [2], the AC50 is 4.96 µM (active).
As for `CNC(=O)ON=C(SC)C(=O)N(C)C`, the AC50 in test [5] was 3.26 µM (active).
For the compound `CC(C)[C@H](C(=O)O[C@H](C#N)c1cccc(Oc2ccccc2)c1)c1ccc(Cl)cc1`, in test [1], the compound was called inactive.
Turning to `Nc1nc(N)nc(NC2CC2)n1`, the compound was called inactive in [9].
Consider `CSc1nnc(C(C)(C)C)c(=O)n1N`, for which the AC50 in test [6] was 16.8 µM (active). Moreover, the compound was classed as inactive in test [9].
In the case of `O=c1ccc(=O)[nH][nH]1`, the outcome in test [9] was inactive.
For `N#CSCSC#N`, the AC50 in [4] is 25 µM (active).
As for `CNC(=O)ON=C(C)SC`, in test [5], the AC50 is 3.86 µM (active).
For the compound `CC[C@H](C)[C@H]1O[C@]2(C=C[C@@H]1C)C[C@@H]1C[C@@H](C/C=C(\C)[C@@H](O[C@H]3C[C@H](OC)[C@@H](O[C@H]4C[C@H](OC)[C@@H](NC)[C@H](C)O4)[C@H](C)O3)[C@@H](C)/C=C/C=C3\CO[C@@H]4[C@H](O)C(C)=C[C@@H](C(=O)O1)[C@]34O)O2`, the result in test [8], in [6] and in test [7] was inactive.
As to `Cc1ccn2nc(S(=O)(=O)Nc3c(F)cccc3F)nc2n1`, the result in test [4] was inactive.
On to `CCCCN(CC)c1c([N+](=O)[O-])cc(C(F)(F)F)cc1[N+](=O)[O-]`, for which, in test [1], the outcome was inactive.
Consider `CCOP(=S)(OCC)Oc1ccc([N+](=O)[O-])cc1`, for which the result in test [10] was inactive.
`FC(F)C(F)(F)OCC(Cn1cncn1)c1ccc(Cl)cc1Cl` (stereo not given): in [9], the result was inactive.
Consider `CCCCOC(=O)c1ccccc1C(=O)O`, for which the call in test [2] and in test [10] was inactive.
On to `CNC(=O)Oc1cccc2c1OC(C)(C)O2`, for which, in test [5], the AC50 is 0.797 µM (active).
In the case of `CN(C)C(=O)Nc1cccc(C(F)(F)F)c1`, the AC50 in test [8] is 25 µM (active).
`O=[N+]([O-])c1cc(C(F)(F)F)c(Cl)c([N+](=O)[O-])c1Nc1ncc(C(F)(F)F)cc1Cl`: in test [5], the compound was called inactive.
